The source of these data is PubChem BioAssay (NCI).

Compounds without any hit were thinned out: in the full panel of roughly 83,000, 20% have a hit.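 Percent growth is the endpoint: 0 to 100 indicates growth inhibition (40 means 60% inhibition), 0 means no net growth, and negative values indicate cell death.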 Unmarked numbers belong to inactive results. Activity calls are given as the source filed them. Rule for the calls: active = growth percent below 10; inactive = the rest.

Among the test systems are HCT-15 colon; HT29 colon; SNB-75 CNS; SNB-19 CNS; U251 CNS; PC-3 prostate; SK-MEL-5 melanoma; UACC-62 melanoma; LOX IMVI melanoma; SK-MEL-28 melanoma; SK-MEL-2 melanoma; SN12C renal; UO-31 renal; TK-10 renal; ACHN renal; CAKI-1 renal; A498 renal; MOLT-4 leukemia; CCRF-CEM leukemia.
Holding throughout (assay): NCI-60 one-dose screen, 48 h (100 = growth as untreated, 0 = no growth, -100 = all killed)
Common to all, as to conditions: 10 µM unless noted

Consider `C=C1C(=O)O[C@H]2[C@H]1CC/C(COC(=O)NCCc1ccc(OC)cc1)=C\CC[C@@]1(C)O[C@@H]21`, for which the growth with HCT-15 colon was -7.21% (active); with HT29 colon, -58.3% (active); with SNB-75 CNS it was 79.4%; with SNB-19 CNS, 45.8%; in the assay with U251 CNS, 59.3%; with PC-3 prostate, 45.6%. Besides, the growth in the assay on SK-MEL-5 melanoma was 72.3%; with UACC-62 melanoma, -46.7% (active); in the assay with LOX IMVI melanoma, -26.8% (active); in the assay on SK-MEL-28 melanoma it was -5.94% (active); in the assay on SK-MEL-2 melanoma, 63.4%; in the assay on SN12C renal, 11.7%. The growth was -82.8% (active) in the assay with UO-31 renal; -7.32% (active) in the assay on TK-10 renal; -6.86% (active) in the assay on ACHN renal; -2.71% (active) in the assay on CAKI-1 renal; 62% in the assay with A498 renal; 2.83% (active) in the assay on MOLT-4 leukemia.

On to `CCOC(=O)CC(C#N)(CC(=O)OCC)C(=O)OCC`, for which the growth with HCT-15 colon is 99.4%; with HT29 colon, 125%; with SNB-75 CNS, 89.7%; in the assay with SNB-19 CNS, 111%; in the assay with U251 CNS, 94.8%; with PC-3 prostate it was 89.2%. Also, the growth in the assay on SK-MEL-5 melanoma is 98%; with UACC-62 melanoma, 97.7%; in the assay with LOX IMVI melanoma, 103%; with SK-MEL-28 melanoma, 98%; with SK-MEL-2 melanoma, 106%; in the assay on SN12C renal it was 95.1%. Further, the growth was 96.1% with UO-31 renal; 139% in the assay with TK-10 renal; 107% in the assay on ACHN renal; 99.5% with CAKI-1 renal; 102% in the assay with CCRF-CEM leukemia; 109% in the assay on MOLT-4 leukemia.

For `CCN1C(=O)/C(=c2\sc3n(c2=O)C2C(NN=3)N(CC)C(=S)N2CC)c2ccccc21` (stereo not given), the growth with HCT-15 colon was 100%; in the assay with HT29 colon, 111%; in the assay on SNB-75 CNS it was 84.6%; in the assay with SNB-19 CNS it was 97.2%; with U251 CNS, 97.3%; in the assay on PC-3 prostate, 94%. Also, the growth was 103% with SK-MEL-5 melanoma; 97.8% with UACC-62 melanoma; 98.4% in the assay with LOX IMVI melanoma; 108% in the assay on SK-MEL-28 melanoma; 102% in the assay on SK-MEL-2 melanoma; 99.4% with SN12C renal. In addition, the growth in the assay on UO-31 renal was 81.2%; with TK-10 renal, 133%; in the assay on ACHN renal, 100%; in the assay on CAKI-1 renal it was 76%; in the assay with A498 renal, 91.5%; in the assay with MOLT-4 leukemia, 103%.

As for `COc1cc(NCCN=C(N)NC(N)=NC(C)C)c2ncccc2c1`, the growth is 100% in the assay on HCT-15 colon; 61.2% in the assay on HT29 colon; 63.8% with SNB-75 CNS; 84% with SNB-19 CNS; 79.7% in the assay on U251 CNS; 73.4% in the assay with PC-3 prostate. The growth with SK-MEL-5 melanoma was 37.2%; with UACC-62 melanoma, 102%; with LOX IMVI melanoma, 89.2%; in the assay on SK-MEL-28 melanoma it was 86.1%; with SK-MEL-2 melanoma, -14.2% (active); with SN12C renal, 74.8%. Moreover, the growth in the assay with UO-31 renal was 81.7%; in the assay with TK-10 renal, 110%; with ACHN renal, 94.1%; with CAKI-1 renal it was 95.3%; in the assay with A498 renal, 91.2%; in the assay on MOLT-4 leukemia, 67.5%.

As for `NC(=S)NN=C1CCCCC1`, the growth in the assay with HCT-15 colon was 77.7%; with HT29 colon, 47.5%; in the assay on SNB-75 CNS it was 105%; in the assay with SNB-19 CNS, 106%; in the assay with U251 CNS, 76.4%; with PC-3 prostate, 82.7%. Also, the growth in the assay with SK-MEL-5 melanoma is 99.2%; with UACC-62 melanoma it was 90%; with LOX IMVI melanoma it was 77.9%; in the assay on SK-MEL-28 melanoma, 98.3%; in the assay on SK-MEL-2 melanoma it was 107%; in the assay with SN12C renal it was 85.2%. The growth in the assay with UO-31 renal was 79.8%; with TK-10 renal, 100%; with ACHN renal, 103%; in the assay with CAKI-1 renal, 103%; in the assay with A498 renal, 87%; in the assay with MOLT-4 leukemia it was 68.8%.

`O=C(CSc1nc(-c2ccc(Cl)cc2)cn1-c1ccc(Cl)cc1)c1ccc(Br)cc1`: the growth in the assay on HCT-15 colon is 85.2%; in the assay with HT29 colon, 66.9%; in the assay on SNB-75 CNS it was 44.4%; with SNB-19 CNS it was 77.8%; in the assay on U251 CNS it was 37.5%; in the assay with PC-3 prostate, 50.3%. For the same compound, the growth is 94.9% in the assay on SK-MEL-5 melanoma; 72.1% in the assay on UACC-62 melanoma; 73.4% with LOX IMVI melanoma; 87.1% with SK-MEL-28 melanoma; 87% in the assay on SK-MEL-2 melanoma; 62.6% with SN12C renal. The growth in the assay on UO-31 renal is 45.5%; with TK-10 renal, 93%; in the assay with ACHN renal, 22.4%; with CAKI-1 renal it was 78.7%; in the assay with A498 renal, 93.8%; in the assay on MOLT-4 leukemia, 90.7%.

Take `CC(=O)OCC1OC(OCC2OC(OC(C)=O)C(OC(C)=O)C(OC(C)=O)C2OC(C)=O)C(OC(C)=O)C(OC(C)=O)C1OC(C)=O` (stereo not given): the growth in the assay with HCT-15 colon is 96.7%; in the assay on HT29 colon, 103%; in the assay with SNB-75 CNS it was 92.8%; in the assay on SNB-19 CNS, 100%; in the assay with U251 CNS, 92%; with PC-3 prostate, 93.5%. Further, the growth is 94.2% in the assay on SK-MEL-5 melanoma; 92.2% in the assay on UACC-62 melanoma; 95.7% with LOX IMVI melanoma; 104% in the assay with SK-MEL-28 melanoma; 107% with SK-MEL-2 melanoma; 95.1% with SN12C renal. Moreover, the growth is 95.4% in the assay on UO-31 renal; 106% with TK-10 renal; 94.7% in the assay on ACHN renal; 94.7% in the assay on CAKI-1 renal; 87% in the assay with A498 renal; 99.6% in the assay with CCRF-CEM leukemia. Besides, in the assay on MOLT-4 leukemia, the growth was 104%.

In the case of `CCC1CCc2nc3sc(C(=O)Nc4ccccc4F)c(N)c3cc2C1` (stereo not given), the growth in the assay on HCT-15 colon was 35.3%; in the assay with HT29 colon it was 39.5%; in the assay on SNB-75 CNS it was 66.1%; in the assay on SNB-19 CNS it was 76%; in the assay with U251 CNS it was 65.5%; with PC-3 prostate, 67.3%. For the same compound, the growth in the assay with SK-MEL-5 melanoma is 40.2%; with UACC-62 melanoma, 47.9%; in the assay on LOX IMVI melanoma, 62.8%; in the assay on SK-MEL-28 melanoma it was 59.9%; in the assay with SK-MEL-2 melanoma it was 52.1%; with SN12C renal, 89.8%. The growth was 77.5% with UO-31 renal; 73.7% in the assay with TK-10 renal; 69.4% with ACHN renal; 53.2% in the assay with CAKI-1 renal; 44.7% in the assay on A498 renal; 40% in the assay with MOLT-4 leukemia.
